# Among all 340,000 compounds or so, about 530 (0.16%) were called active. Not shown: some 2% with an inconclusive outcome. The list comes from a sample in which actives are over-represented; it also holds similar structures and randomly drawn compounds. Values without a mark were called inactive. No stated cut-off is given here; in the data, active means activity change below about -80%; inconclusive means between about -30% and that limit; inactive means weaker than that.
# Experiment: Small Molecules that selectively kill Giardia lamblia: qHTS;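 further: parasites exposed to compound for two days anaerobically before the ATP read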
# Details: Giardia lamblia trophozoite viability; at 7.66 µM; stronger effect = lower value
# From the text: Giardia lamblia is a human pathogen afflicting impoverished nations, and the most common cause of outbreaks of diarrhea in the United States. Giardia has been classified by the CDC as a category B bioterrorism organism. The favored anti giardiasis drugs in the US are metronidazole or tinidazole, compounds that have undesirable side effects. Moreover, increasing resistance to drug regimes and recurrence are a concern. It is thus clear that alternative drug treatments are needed.
# In a collaboration between the University of Maryland, College Park and the NIH Chemical Genomics Center, a bioluminescence Giardia viability assay based on the trophozoites' ATP content was developed. This assay is suitable for high throughput screening, and miniaturized the assay for compound screening in 1536-well plates. The goal of the project is to screen the Molecular Libraries Small Molecule Repository (MLSMR) for compounds that selectively kill Giardia trophozoites.
# NIH Chemical Genomics Center [NCGC]
# NIH Molecular Libraries Probe Centers Network [MLPCN]
# Assay Submitter (PI): Osnat Herzberg, University of Maryland, College Park, MD.
# 1. Dispense 2 ul/well media
# 2. Dispense 23 nl/well compounds
# 3. Dispense 4 ul/well Giardia trophozoites at a concentration of 100 cells/well
# 4. Incubate 48 hrs at 37 deg C anaerobically
# 5. Dispense 4 ul/well ATPLite 1-Step Luminescence assay kit
# 6. Incubate 15-30 min at room temperature
# 7. Read luminescence signal on ViewLux plate reader
# On the % scale 0 is the no-effect control and ±100 the full control effect.
row,SMILES,activity change
1,CCN(CC)c1ccc([N+](=O)[O-])c2cccnc12,-13.7%
2,O=P1(Oc2ccccc2)CC(O)C(O)C(COCc2ccccc2)O1 (stereo not given),11%
3,CO[C@H]1[C@@H](O)[C@@H](C)O[C@H](O[C@H]2[C@H](Oc3cccc4c(O)c5c(=O)oc6ccc(C)c7c(=O)oc(c34)c5c67)O[C@H](C)[C@H](O)[C@@H]2O)[C@@H]1O,0.803%
4,CN(c1ccccc1)c1ccc([N+](=O)[O-])c2nonc12,-83.4% (active)
5,COc1cc([C@@H]2c3cc4c(cc3[C@H](OC(C)=O)[C@H]3COC(=O)[C@H]23)OCO4)cc(OC)c1OC,-7.09%
